Laboratory results published in PubChem BioAssay AID623868 (Vanderbilt High Throughput Screening Facility, 2012).
Hit rate of the full screen: of about 2,100 compounds, about 760 (36%) were called active.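 The calls were made as follows: active = thallium-flux fluorescence traces judged by eye to show enhanced or reduced glutamate response, manual score 1 or -1, so both directions (some results past the limit were not filed as active); inactive = the rest, including fluorescent or raised-baseline compounds.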 Only a sample is shown.

experiment: non-GIRK thallium flux modulation in mGlu8 cells, confirmation, counter-screen for GIRK activator project, cell-based, HEK-293 rmGlu8, no GIRK (AID 623868); conditions: thallium flux fluorescence, at 10 µM, actives lie on both sides, codes: 1 enhancer, -1 blocker, 0 none, thallium stimulus containing EC20 glutamate;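 also: extra codes mark interference with 3 for fluorescent and 4 for baseline rise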

Structure (SMILES)	manual score
O=C1NC(=O)/C(=C\c2ccccc2Oc2ccc(F)c(F)c2)S1	0 (inactive)
CC(C)n1c(-c2ccc(C(C)(C)C)cc2)n[nH]c1=S	1 (active)
O=c1c2cc(N3CCOCC3)ccc2[nH]c(=S)n1Cc1ccc(Cl)cc1	0 (inactive)
S=C(Nc1ccccc1)Nc1cc(Cl)ccc1Oc1ccccc1	0 (inactive)
CCCCC(=O)N1CCCC(c2nc3c(nnn3Cc3cc(C)ccc3C)c(=O)[nH]2)C1 (configuration not stated)	0 (inactive)
CCOP(=O)(c1ccccc1)c1nc(-c2ccccc2C)oc1N1CCCCC1 (configuration not stated)	0 (inactive)
CC(C)Oc1ccccc1C1Nc2ccccc2C(=O)N1c1ccc2c(c1)OCCO2 (configuration not stated)	0 (inactive)
CC(C)Oc1cccc(C(=O)NC(=S)Nc2ccccc2)c1	1 (active)
COc1cccc(NC(=O)CSc2nc(N)cc(N)n2)c1	0 (inactive)
CCN(CC)C(=O)CN(c1ccc2c(c1)OCO2)S(C)(=O)=O	0 (inactive)
Oc1c(C=NCc2ccncc2)sc2ccccc12	0 (inactive)
O=C(O)CN=C(NS(=O)(=O)c1ccccc1)c1ccccc1	0 (inactive)
C=CCNC(=O)NC(=S)c1ccccc1	1 (active)
O=C1NC(=S)S/C1=C\c1ccc(SCc2ccccc2)o1	1 (active)
COc1ccc(OCC(=O)NC(=S)Nc2ccc(N3CCOCC3)c(Cl)c2)cc1	0 (inactive)
COc1ccc(OCc2nc(N)nc(Nc3ccccc3)n2)cc1	0 (inactive)
Cc1ccc(/C=N/NC(=S)N2CCOCC2)cc1	1 (active)
CC(C)OC(=O)CC12CN3CN(C1)CC(CC(=O)OC(C)C)(C3)C2=O	0 (inactive)
O=C1CN(C(=O)CSc2nc3cc(Cl)ccc3c(=O)n2Cc2ccccc2)c2ccccc2N1	1 (active)
CCCCn1c(-c2csc3c2CCCC3)n[nH]c1=S	0 (inactive)
C=CCSc1nc2sc3c(c2c(=O)n1CC)CCc1ccccc1-3	1 (active)
O=c1c2cc(Br)ccc2nc(-c2cccc(C(F)(F)F)c2)n1O	1 (active)
Clc1ccc(CSc2ncn(-c3ccccc3)n2)cc1	0 (inactive)
S=c1[nH]nc(COc2ccccc2)n1C1CCCCC1	1 (active)
CN(C)S(=O)(=O)c1cc(NC(=O)COC(=O)c2ccc3c(c2)OCO3)ccc1Cl	0 (inactive)
Cc1cccc(NC(=S)NNC(=O)c2sccc2C)c1	1 (active)

Structure (SMILES)	manual score
COc1ccc(S(=O)(=O)N(CCc2ccccc2)CC(=O)O)cc1	0 (inactive)
CCC(=O)Oc1ccc(C/C(=N\O)c2ccc(O)cc2O)o1	-1 (active)
COc1cccc(/C=N/n2c(-c3cccs3)n[nH]c2=S)c1	1 (active)
CCc1cccc(CC)c1-n1c(SCC(=O)N2CCc3ccccc3C2)nnc1-c1cccnc1	0 (inactive)
CCc1ccc2c(c1)C1(NN=C(c3ccc(C)cc3)S1)C(=O)N2 (configuration not stated)	0 (inactive)
O=C(N/N=C/c1ccccn1)c1ccc(Br)cc1	1 (active)
CCC/C(=N/NC(=O)c1cccc(Cl)c1)c1ccccc1	1 (active)
O=C(NC(=S)N1CCCc2ccccc21)c1ccc(Cl)cc1	1 (active)
O=C(COC(=O)C1CC2C=CC1C2)Nc1ccc2c(c1)OC(F)(F)O2 (configuration not stated)	0 (inactive)
CC1(C)Cc2cccc(OCC(=O)Nc3ccccc3N3CCOCC3)c2O1	0 (inactive)
Cn1c(=O)c2c(nc3sccn32)n(C)c1=O	0 (inactive)
CCCCN(CCCC)C(=S)NC(=O)C(C)(C)C	1 (active)
Cc1ccccc1-n1nnc2c(=O)oc3ccccc3c21	-1 (active)
CCOC(=O)c1c(CNCCN(CC)CC)n(C)c2cc(Br)c(OC)cc12	0 (inactive)
COc1ccccc1NC(=O)COc1ccc(Br)cc1CO	0 (inactive)
C=CCNC(=O)C1CC(=O)N(c2ccc(OCC(=O)Nc3ccccc3)cc2)C1 (configuration not stated)	0 (inactive)
CC1CN(C(=O)C2CCCCC2)C(C)CN1C(=O)C1CCCCC1 (configuration not stated)	0 (inactive)
COc1ccc(NC(=O)C(=O)NNC(=O)c2cccs2)c(OC)c1	1 (active)
Cc1ccc(C(=O)N/N=C/C2=Cc3ccccc3OC2C)cc1 (configuration not stated)	1 (active)
COc1ccc(S(=O)(=O)NCCCCCC(=O)NCCCN2CCOCC2)cc1	0 (inactive)
COc1cc(C)nc(N(Cc2ccccc2)S(=O)(=O)c2ccccc2)n1	0 (inactive)
O=C(NC(=S)N1CCN(c2ccc([N+](=O)[O-])cc2)CC1)c1ccc(F)cc1	1 (active)
CCOC(=O)C1=C(NC(=S)NC(=O)c2ccccc2)c2ccccc2CC1(C)C	0 (inactive)
Cc1ccc(S(=O)(=O)n2cnc3cc([N+](=O)[O-])ccc32)cc1C	0 (inactive)
CCC1(C)Cc2c(sc3c2c(=O)n(C)c2nnc(SCc4ccc5c(c4)OCO5)n32)CO1 (configuration not stated)	0 (inactive)
CN=C1SC(C(=O)O)CC(=O)N1C (configuration not stated)	0 (inactive)

Structure (SMILES)	manual score
COc1ccc(-c2nnc(NC(=O)c3ccc(S(=O)(=O)N4COCC4(C)C)cc3)o2)cc1	1 (active)
CCOC(=O)c1ccc(NC(=S)NC2CCCC2)cc1	0 (inactive)
CCOC(=O)c1ccccc1NC(=O)CSc1nnc(COc2ccccc2)n1CC	0 (inactive)
COc1ccc(N2CCCn3c2nc2c3c(=O)n(Cc3ccccc3F)c(=O)n2C)c(OC)c1	-1 (active)
COc1ccc(NC2=Nc3cccc4cccc2c34)cc1OC	0 (inactive)
Cc1sc2nc(C(C)C)nc(SCC(=O)NCc3ccco3)c2c1C	1 (active)
CC12CCC(C(=O)N3CCCc4ccccc43)(CC1=O)C2(C)C (configuration not stated)	0 (inactive)
O=C(O)C1C2C=CC(C2)C1C(=O)NCCc1cccc(Cl)c1 (configuration not stated)	0 (inactive)
CC(=O)C1=C(C)NC(SCc2ccc(C#N)cc2)=C(C#N)C1c1ccco1 (configuration not stated)	0 (inactive)
Cc1cc(N2CCOCC2)n2nc(C)c(-c3ccccc3)c2n1	0 (inactive)
N#CC(C#N)=C1C=C2C=C(N3CCCCC3)CCC2CC1 (configuration not stated)	3 (inactive)
CCn1c(SCC(N)=O)nc2c(c1=O)C1(CCCC1)Cc1ccccc1-2	0 (inactive)
CCOc1ccccc1NC(=O)CSc1nnc(-c2ccccn2)n1Cc1ccco1	-1 (active)
Cc1ccc(-c2nnn(CC(=O)NC3CC4CCC3C4)n2)cc1 (configuration not stated)	0 (inactive)
CCCC(=O)n1nc(-c2ccccc2)nc1N	0 (inactive)
CCOC(=O)N1CCC(NC(=O)c2cnn3c2NC(c2ccco2)CC3C(F)(F)F)CC1 (configuration not stated)	0 (inactive)
Cc1c(C#N)c2ccccc2n1CC(=O)O	0 (inactive)
O=C1CC(C(F)(F)C(F)(F)C(F)(F)F)=Nc2ccccc2N1	0 (inactive)
Cc1cccc(OCc2nnc(SCC(=O)N3CCc4ccccc43)n2C)c1	0 (inactive)
CCOc1ccc(N2C(=O)/C(=C/c3cc(OC)c(OC)c(OC)c3)N(CC(=O)OC)C2=S)cc1	0 (inactive)
N#CC1=C(N)Oc2n[nH]c(-c3cccs3)c2C1c1ccoc1 (configuration not stated)	0 (inactive)
COC(=O)c1cc(OC)c(OC)cc1NC(=O)Nc1ccc(OC)cc1OC	0 (inactive)
COc1ccc(C)cc1NC(=O)C(=O)NNC(=O)c1ccco1	1 (active)
O=C(Nn1cnnc1)c1cc2cc(Br)ccc2oc1=O	0 (inactive)
CC(C)n1c(=S)[nH]c2ccccc2c1=O	1 (active)
Cc1ccc2cccc(NC(=S)NC(=O)c3ccn(C)n3)c2n1	0 (inactive)

Structure (SMILES)	manual score
CNc1nc(Cl)nc(NC(C)(C)C)n1	0 (inactive)
CN(C)Cc1c(O)ccc2occ(C(O)c3ccccc3)c12 (configuration not stated)	0 (inactive)
CCNC(=S)N/N=C1\CCCCc2ccccc21	0.5 (inactive)
COc1cc(CNc2ccc(N3CCCC3)cc2)ccc1OCc1ccccc1	0 (inactive)
CCOC(=O)C1=NN(C(=O)c2ccccc2)C(O)(c2ccc(C)cc2)C1 (configuration not stated)	1 (active)
Cc1csc(NC(=S)Nc2cccc(Cl)c2)n1	1 (active)
CCn1nc(C(=O)OCC(=O)N2CCc3ccccc32)c2ccccc2c1=O	-1 (active)
CCN(CC)S(=O)(=O)c1cccc(-c2n[nH]c(=S)n2/N=C/c2ccc(C(=O)OC)cc2)c1	1 (active)
CCN1CCCC1CNC(=O)C1CCN(Cc2nc(-c3cccc(Br)c3)oc2C)CC1 (configuration not stated)	0 (inactive)
CCCCN(CCCC)c1nc2ccccc2nc1C(C#N)C(=O)NCCCOC (configuration not stated)	3 (inactive)
CC1(C)Cc2ccccc2-c2nnc(SCC(=O)Nc3nc4ccccc4s3)n21	0 (inactive)
COc1ccc(Cn2c(=S)[nH]c3ccsc3c2=O)cc1	1 (active)
COC(=O)C1=NN(C(=O)c2ccc(C)cc2)C(O)(c2ccc(Cl)cc2)C1 (configuration not stated)	1 (active)
COc1cc(NC(=O)Cn2nnc(-c3ccccc3N)n2)cc(OC)c1	0 (inactive)
Cc1cs/c(=N\N=C\c2cccc([N+](=O)[O-])c2)n1Cc1ccco1	0 (inactive)
CS(=O)(=O)c1ccc2nc(NC(=O)Nc3ccc(Cl)c(Cl)c3)sc2c1	0 (inactive)
N#CCCn1nc(-c2ccc(Cl)cc2)cc1Nc1ccccc1NC(=O)C(F)(F)F	0 (inactive)
CCc1ccc(CNCCNCC(C)O)cc1 (configuration not stated)	0 (inactive)
O=C(Nc1nnc(-c2ccc3c(c2)CCCC3)o1)c1ccccc1	1 (active)
O=C(O)c1oc2ccccc2c1CSc1ccccn1	0 (inactive)
COc1ccc(OC)c(C(=O)c2coc3ccc(O)c(CN4CCOCC4)c23)c1	0 (inactive)
CC(C)CC(=O)NC(=S)Nc1nc(-c2cccc3ccccc23)cs1	0 (inactive)
CCn1c2ccccc2c2cc(/C=N/n3cn[nH]c3=S)ccc21	1 (active)
Cc1cccc2c(=O)cc(C)n(CC(=O)N3CCCCC3)c12	-0.5 (inactive)
